Where “and” joins values, the source holds several entries; their conditions need not be identical. Identical values can stand only once. The whole screen tested about 5,500 compounds, of which about 2,000 (36%) were called active. Inconclusive results (about 18%) are left out. Cut-off read from the data, not from the text of the source: active = normalized growth mostly below about 0.91 (no sharp cut-off); inconclusive = no clear call, values can overlap the other calls; inactive = mostly above about 0.92. Some of the results follow.
Assay: chemical genetic growth profiling, strain panel (AID 1159580);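 note: tested at 20 µM; growth read once vehicle control cultures reached saturation at 30 °C; 1 = growth at the plate median or of vehicle wells; lower values mean less growth of the strain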
Conditions: S. cerevisiae deletion strains, growth OD

Measured: normalized growth

C1CCC(C(CC2CCCCN2)C2CCCCC2)CC1 (stereo not drawn)
0.169 (active) and 1.01 (inactive): locus YJL095W, strain BCK1, stronger effect = lower value
active: locus YAL013W, strain DEP1, stronger effect = lower value 0.789 | locus YAL021C, strain ccr4, stronger effect = lower value 0.628 | locus YAL026C, strain drs2, stronger effect = lower value 0.0926 | locus YBR021W, strain FUR4, stronger effect = lower value 0.219 | locus YBR023C, strain chs3, stronger effect = lower value 0.884 | locus YBR231C, strain swc5, stronger effect = lower value 0.554 | locus YCL029C, strain bik1, stronger effect = lower value 0.873 | locus YDL035C, strain GPR1, stronger effect = lower value 0.493 | locus YDL074C, strain BRE1, stronger effect = lower value 0.585 | locus YDL101C, strain DUN1, stronger effect = lower value 0.173 | locus YDL134C, strain PPH21, stronger effect = lower value 0.209 | locus YDL192W, strain arf1, stronger effect = lower value 0.0725 | locus YDR069C, strain doa4, stronger effect = lower value 0.706 | locus YDR101C, strain arx1, stronger effect = lower value 0.911 | locus YDR137W, strain rgp1, stronger effect = lower value 1.32 [resistant] | locus YDR162C, strain NBP2, stronger effect = lower value 0.0586 | locus YDR318W, strain mcm21, stronger effect = lower value 0.646 | locus YDR388W, stronger effect = lower value 0.125 | locus YDR502C, strain sam2, stronger effect = lower value 0.594 | locus YEL061C, strain CIN8, stronger effect = lower value 0.658 | locus YER167W, strain BCK2, stronger effect = lower value 0.718 | locus YFR010W, strain ubp6, stronger effect = lower value 0.601 | locus YGL086W, strain mad1, stronger effect = lower value 0.333 | locus YGL248W, strain PDE1, stronger effect = lower value 0.227 | locus YGR135W, strain pre9, stronger effect = lower value 0.501 | locus YGR252W, strain gcn5, stronger effect = lower value 0.271 | locus YHR013C, strain ard1, stronger effect = lower value 0.842 | locus YHR129C, strain ARP1, stronger effect = lower value 0.742 | locus YHR142W, strain chs7, stronger effect = lower value 0.774 | locus YIL066C, strain RNR3, stronger effect = lower value 0.504 | locus YIL073C, strain SPO22, stronger effect = lower value 0.124 | locus YIR030C, strain dcg1, stronger effect = lower value 0.897 | locus YJL168C, strain set2, stronger effect = lower value 0.731 | locus YJL187C, strain SWE1 (second series), stronger effect = lower value 0.521 | locus YJR043C, strain POL32, stronger effect = lower value 0.722
inactive: locus YAL030W, strain snc1, stronger effect = lower value 0.986 | locus YBL061C, strain skt5, stronger effect = lower value 0.935 | locus YBR009C, strain hhf1, stronger effect = lower value 0.955 | locus YBR171W, strain sec66, stronger effect = lower value 0.973 | locus YBR229C, strain ROT2, stronger effect = lower value 0.99 | locus YBR279W, strain paf1, stronger effect = lower value 0.969 | locus YCL011C, strain gbp2, stronger effect = lower value 0.97 | locus YCL016C, strain dcc1, stronger effect = lower value 0.955 | locus YCL061C, strain MRC1, stronger effect = lower value 0.992 | locus YCL069W, strain vba3, stronger effect = lower value 0.965 | locus YCR088W, strain abp1, stronger effect = lower value 0.96 | locus YDL005C, strain med2, stronger effect = lower value 0.983 | locus YDL040C, strain nat1, stronger effect = lower value 0.978 | locus YDL185W, strain tfp1, stronger effect = lower value 1.01 | locus YDR001C, strain nth1, stronger effect = lower value 0.967 | locus YDR159W, strain sac3, stronger effect = lower value 0.965 | locus YDR195W, strain ref2 1.13 | locus YDR297W, strain sur2, stronger effect = lower value 0.987 | locus YDR334W, strain swr1, stronger effect = lower value 0.972 | locus YDR335W, strain msn5, stronger effect = lower value 0.957 | locus YDR392W, strain spt3, stronger effect = lower value 0.871 | locus YEL003W, strain gim4, stronger effect = lower value 0.946 | locus YEL037C, strain rad23, stronger effect = lower value 0.974 | locus YEL061C, strain CIN8 (second series), stronger effect = lower value 0.973 | locus YER015W, strain faa2, stronger effect = lower value 0.979 | locus YER016W, strain bim1, stronger effect = lower value 0.972 | locus YER110C, stronger effect = lower value 0.935 | locus YER111C, strain swi4, stronger effect = lower value 0.991 | locus YER155C, strain BEM2 (second series), stronger effect = lower value 0.912 | locus YER155C, strain BEM2, stronger effect = lower value 0.957 | locus YGL078C, strain dbp3, stronger effect = lower value 0.999 | locus YGL167C, strain pmr1, stronger effect = lower value 0.989 | locus YGL173C, strain kem1, stronger effect = lower value 0.962 | locus YGL227W, strain vid30, stronger effect = lower value 0.991 | locus YGL240W, strain doc1, stronger effect = lower value 0.989 | locus YGL253W, strain hxk2, stronger effect = lower value 0.973 | locus YHR027C, strain rpn1, stronger effect = lower value 0.987 | locus YHR079C, strain IRE1 (second series), stronger effect = lower value 0.93 | locus YHR079C, strain IRE1, stronger effect = lower value 1.02 | locus YHR094C, strain hxt1, stronger effect = lower value 1.01 | locus YHR200W, strain rpn10, stronger effect = lower value 0.922 | locus YIL125W, strain kgd1, stronger effect = lower value 1.02 | locus YJL092W, strain hpr5, stronger effect = lower value 0.984 | locus YJL095W, strain BCK1 (second series), stronger effect = lower value 0.927 | locus YJL115W, strain asf1, stronger effect = lower value 0.984 | locus YJL129C, strain trk1, stronger effect = lower value 0.953 | locus YJL134W, strain LCB3, stronger effect = lower value 0.996 | locus YJL154C, strain vps35, stronger effect = lower value 0.964 | locus YJL164C, strain tpk1, stronger effect = lower value 0.968 | locus YJL166W, strain qcr8, stronger effect = lower value 0.984 | locus YJL187C, strain SWE1, stronger effect = lower value 0.973
0.0919 (active) and 1.01 (inactive): locus YHR030C, strain SLT2, stronger effect = lower value
